Experimental data published in PubChem BioAssay (NCI).
About 83,000 compounds went through this panel and 20% of them were active in at least one assay; those are over-represented in the sample as a whole.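 For each line, cells grew in 96-well plates with the test compound present at a single concentration for 48 hours.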 Active and inactive are the calls of the source. Rule for the calls: active = growth percent below 10; inactive = the rest.

Legend:
Experiment in all cases: NCI-60 one-dose screen, 48 h (100 = growth as untreated, 0 = no growth, -100 = all killed)
Conditions in all cases: 10 µM unless noted
[1] = tested on: HCT-15 colon
[2] = tested on: HT29 colon
[3] = tested on: SNB-75 CNS
[4] = tested on: SNB-19 CNS
[5] = tested on: U251 CNS
[6] = tested on: PC-3 prostate
[7] = tested on: SK-MEL-5 melanoma
[8] = tested on: LOX IMVI melanoma
[9] = tested on: SK-MEL-2 melanoma
[10] = tested on: EKVX NSCLC
[11] = tested on: SN12C renal
[12] = tested on: UO-31 renal
[13] = tested on: TK-10 renal
[14] = tested on: ACHN renal
[15] = tested on: CAKI-1 renal
[16] = tested on: A498 renal
[17] = tested on: CCRF-CEM leukemia
[18] = tested on: MOLT-4 leukemia

Measured: growth

O=C1CCN2C(=O)Nc3ccccc3C2C1 (stereo not drawn)
inactive: [1] 99% | [2] 104% | [3] 83.4% | [4] 92% | [5] 104% | [6] 95.2% | [7] 103% | [8] 106% | [9] 110% | [10] 99.8% | [11] 94.2% | [12] 94.1% | [13] 104% | [14] 106% | [15] 89.6% | [16] 120% | [17] 106% | [18] 97.8%

COc1cccc(-c2nn(-c3ccccc3)cc2-c2ccnc(NCCNS(=O)(=O)c3ccc(Cl)cc3)c2)c1
active: [7] -13.7% | [18] 1.18%
inactive: [1] 24.1% | [2] 11.6% | [3] 66.2% | [4] 46% | [5] 31.2% | [6] 10.6% | [8] 24.5% | [9] 13.4% | [10] 32.1% | [11] 33.9% | [12] 15.8% | [13] 41.5% | [14] 26.6% | [15] 32.2% | [16] 45.9% | [17] 15.3%

COc1cccc(-c2nn(-c3ccccc3)cc2-c2ccnc(NCCCN)c2)c1
inactive: [1] 56.7% | [2] 86.2% | [3] 45.4% | [4] 48.9% | [5] 38.9% | [6] 47.7% | [7] 28.5% | [8] 54.8% | [9] 26.3% | [10] 66.7% | [11] 50.9% | [12] 51.6% | [13] 72.2% | [14] 82.7% | [15] 83.5% | [16] 42.3% | [17] 29.3% | [18] 22.9%

O=S(=O)(NCCNc1cc(-c2cn(-c3ccccc3)nc2-c2cccc(O)c2)ccn1)c1ccc(Cl)cc1
active: [1] 7.32% | [2] 0.572% | [17] 9.05% | [18] 8.1%
inactive: [3] 53.8% | [4] 47.7% | [5] 22.1% | [6] 14.9% | [7] 15.5% | [8] 30% | [9] 34.9% | [10] 52.1% | [11] 39.4% | [12] 23% | [13] 50.5% | [14] 28.5% | [15] 41% | [16] 34.9%

CC[C@]12C=CCN3CC[C@@]4(c5cc([C@H]6CCC(=O)N6)c(OC)cc5N(C)[C@H]4[C@@](O)(C(=O)OC)[C@@H]1OC(C)=O)[C@@H]32
inactive: [1] 104% [2.5 µM] | [2] 103% [2.5 µM] | [3] 81.6% [2.5 µM] | [4] 105% [2.5 µM] | [5] 98.3% [2.5 µM] | [6] 95.5% [2.5 µM] | [7] 99.8% [2.5 µM] | [8] 108% [2.5 µM] | [9] 98.4% [2.5 µM] | [10] 111% [2.5 µM] | [11] 96.9% [2.5 µM] | [12] 86.3% [2.5 µM] | [13] 106% [2.5 µM] | [14] 90% [2.5 µM] | [15] 94.4% [2.5 µM] | [16] 116% [2.5 µM] | [17] 99.6% [2.5 µM] | [18] 102% [2.5 µM]

COc1ccc(C2c3ccccc3NC(=O)N2C2CCN(C)CC2)c(OC)c1 (stereo not drawn)
inactive: [1] 95.6% | [2] 100% | [3] 72.7% | [4] 93% | [5] 100% | [6] 94.4% | [7] 84.7% | [8] 103% | [9] 108% | [10] 87% | [11] 95.6% | [12] 89.7% | [13] 98.1% | [14] 103% | [15] 102% | [16] 102% | [17] 106% | [18] 99.5%

N#CCCCCCn1c2ccccc2c2c3c(c4c5ccccc5n(CCCCCC#N)c4c21)C(=O)N(O)C3=O
inactive: [1] 97.3% | [2] 68% | [3] 100% | [4] 66.7% | [5] 83.8% | [6] 68.5% | [7] 74.2% | [8] 24% | [9] 85% | [10] 95% | [11] 79.8% | [12] 58.2% | [13] 95.3% | [14] 83.8% | [16] 107% | [17] 74.5% | [18] 73.8%
active: [15] 0.852%

COC(=O)[C@]12CC[C@@H](C)[C@H](C)[C@@H]1C1=CC(=O)[C@@H]3[C@@]4(C)C[C@@H](OC(C)=O)[C@H](OC(C)=O)[C@@](C)(COC(C)=O)[C@@H]4C(=O)C[C@@]3(C)[C@]1(C)CC2
active: [6] 2.41% | [18] 4.9%
inactive: [1] 38.5% | [2] 40.4% | [3] 55.6% | [4] 57% | [5] 40.7% | [7] 20% | [8] 50.8% | [9] 75.6% | [10] 57.8% | [11] 57.1% | [12] 42.5% | [13] 74% | [14] 31.8% | [15] 30.5% | [16] 53% | [17] 17%

COc1cccc(-c2nn(-c3ccccc3)cc2-c2ccnc(NCCCNS(=O)(=O)c3cccc(F)c3)c2)c1
active: [7] -45.6% | [9] 4% | [12] 9.64% | [18] -3.37%
inactive: [1] 21.9% | [2] 15.1% | [3] 55.4% | [4] 42.8% | [5] 27.5% | [6] 11.9% | [8] 27.5% | [10] 45.1% | [11] 32.3% | [13] 36.9% | [14] 19.4% | [15] 32.4% | [16] 30.4% | [17] 11.4%

O=S(=O)(NCCNc1cc(-c2cn(-c3ccccc3)nc2-c2cccc(O)c2)ccn1)c1ccccc1
inactive: [1] 17.9% | [2] 24.1% | [3] 78.4% | [4] 72.4% | [5] 43.3% | [6] 30.1% | [7] 34% | [8] 54.7% | [9] 66.3% | [10] 73.1% | [11] 63.4% | [12] 37.4% | [13] 67.1% | [14] 57.8% | [15] 60.8% | [16] 70.5% | [17] 27.6% | [18] 25.1%

O=S(=O)(NCCCNc1cc(-c2cn(-c3ccccc3)nc2-c2cccc(O)c2)ccn1)c1ccc(F)cc1
inactive: [3] 46.3% | [4] 57.4% | [5] 31.3% | [6] 23% | [7] 31.4% | [8] 18.9% | [9] 44.7% | [10] 51.2% | [11] 47.3% | [12] 21.9% | [13] 50.6% | [14] 32.8% | [15] 41.4% | [16] 34.3% | [17] 19.4% | [18] 18.8%
active: [1] 6.54% | [2] 0.761%

COC(=O)[C@]12CC[C@@H](C)[C@H](C)[C@@H]1C1=CC[C@@H]3[C@@]4(C)C(c5ncon5)=C[C@@](C)(CO)C4=CC[C@@]3(C)[C@]1(C)CC2
active: [1] -64.9% | [2] -68.2% | [4] 6.01% | [5] -59.5% | [6] -12.7% | [7] -71.6% | [8] -93.7% | [9] -51% | [10] -76.5% | [11] -14.4% | [12] -93.5% | [13] 1.76% | [14] -89.4% | [16] -36.4% | [17] -52.5% | [18] -42.8%
inactive: [3] 55.5% | [15] 20.6%

COC(=O)[C@]12CC[C@@H](C)[C@H](C)[C@@H]1C1=CC[C@@H]3[C@@]4(C)C[C@@H](O)OC[C@](C)(C=O)C4C(=O)C[C@@]3(C)[C@]1(C)CC2 (stereo partly drawn)
active: [1] 5.82% | [2] -59.3% | [5] 0.219% | [6] 5.85% | [7] -91.3% | [8] -34.2% | [9] -22.4% | [12] 7.68% | [13] 9.25% | [14] 7.86% | [15] 7.25% | [16] -0.985% | [17] -7.54% | [18] -9.93%
inactive: [3] 13.3% | [4] 27.1% | [10] 21% | [11] 11.4%

COc1cccc(-c2nn(-c3ccccc3)cc2-c2ccnc(NCCCO)c2)c1
inactive: [1] 26.3% | [3] 23.4% | [4] 36.3% | [5] 21% | [6] 46.4% | [7] 29.8% | [8] 33.6% | [10] 67.6% | [11] 34.3% | [12] 48.9% | [13] 63.1% | [14] 55.6% | [15] 43% | [16] 15.1% | [17] 11.8% | [18] 25.1%
active: [2] 7.65% | [9] -0.25%

CCc1cccc(CC)c1NC(=O)c1sc2nc3c(cc2c1N)CCCC3
inactive: [1] 55% | [2] 77.4% | [3] 54.2% | [4] 71.3% | [5] 73.4% | [6] 63% | [7] 63.9% | [8] 75.2% | [9] 56.3% | [10] 88.9% | [11] 83.5% | [12] 57.7% | [13] 90.5% | [14] 71.8% | [15] 64.6% | [16] 40.2% | [17] 60.7% | [18] 61.9%

COc1cccc(-c2nn(-c3ccccc3)cc2-c2ccnc(NCCCNS(=O)(=O)c3ccccc3)c2)c1
active: [18] 8.92%
inactive: [1] 26.5% | [2] 19% | [3] 62.1% | [4] 47.9% | [5] 34% | [6] 15.7% | [7] 11.3% | [8] 33.1% | [9] 29.7% | [10] 46.5% | [11] 38.7% | [12] 13.8% | [13] 46.9% | [14] 28.1% | [15] 48.4% | [16] 42.3% | [17] 14.4%
